Results on 10 compounds are retold here after PubChem BioAssay (Tox21).

Values without a mark were called inactive. Records with an inconclusive call do not appear. Calls of active or inactive are those of the source. Unless noted, the call rests on the fitted dose curve; in most records, active means well fitted curve in the direction sought with a large enough effect in the repeat runs; inconclusive means weak or mixed curves; inactive means no such curve, though single readings can be large; an effect the other way counts as inactive or inconclusive.

Assay [1] is described as follows: qHTS assay for small molecules that induce genotoxicity in human embryonic kidney cells expressing luciferase-tagged ATAD5 (AID 651632). Further: nearly all actives have a fitted effect of over 15% in size. The method in brief: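 DMSO vehicle served as the control. HEK293T reporter cells, 16 hr at 37C, then 30 min Amplite at room temperature; ATAD5 induction is measured as luciferase activity.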
For orientation: In qHTS, concentration-response curves come from the screen itself.

The nature of assay [2]: qHTS assay for small molecules that induce genotoxicity in human embryonic kidney cells expressing luciferase-tagged ATAD5 - cell viability (AID 651634; calls by dose curve; further: nearly all actives have a fitted effect of over 25% in size). The method in brief: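 Here HEK293T cells with the ATAD5 luciferase reporter are incubated with test compounds for 15.5 hr, and cytotoxicity is then gauged by measuring protease activity in live cells using fluorescence.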

Assay [3] in a line: qHTS assay for small molecule disruptors of the mitochondrial membrane potential - cell viability (AID 720634; calls by dose curve;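 further: human HepG2 liver cancer cells; series mostly up to about 83 µM; nearly all actives have a fitted effect of over 20% in size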). An outline of the steps:
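Viability of HepG2 cells is scored from ATP content by luminescence; cells are exposed to compound for 1 hr at 37 C and 5% CO2, then dosed with m-MPI dye before the CellTiter-Glo reagent.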

Assay [4] in a line: qHTS assay for small molecule disruptors of the mitochondrial membrane potential (AID 720635). Further: potency means the concentration at half of the fitted maximal effect. The method in brief: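 HepG2 cells exposed to compound 1 hr at 37C, then Mito-MPS dye 30 min. Ratio read of aggregate (540/590 nm) versus monomer (490/535 nm) fluorescence.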
Assay [5] in a line: qHTS assay to test for compound auto fluorescence at 590 nm (red) in HepG2 cells (AID 720674). The method in brief:
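Seeding: 2,000 HepG2 cells/well, MEM/10% FBS, overnight 37 C. Dosing: compound vs DMSO. Incubation: 1 hr, 37 C, 5% CO2. Read: fluorescence 540 ex/590 em, Rose Bengal sodium as red reference.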

The nature of assay [6]: qHTS assay to test for compound auto fluorescence at 535 nm (green) in HepG2 cells (AID 720675).
The nature of assay [7]: qHTS assay to test for compound auto fluorescence at 460 nm (blue) in HEK293 cells (AID 720678). The method in brief: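 After cell attachment (4-5 hr, 37C), compounds were pinned onto HEK293 monolayers in 10% dialyzed FBS medium. The blue channel (405/460 nm) was read following overnight culture. Equivalency was calculated against triamterene.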
Assay [8] is described as follows: qHTS assay to test for compound auto fluorescence at 590 nm (red) in HEK293 cells (AID 720679). An outline of the steps: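 Plates of HEK293 cells (10% dialyzed FBS) are treated with 23 nL compound or DMSO vehicle after a 4-5 hr attachment period, incubated overnight at 37C, and read for red fluorescence at 540/590nm.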
The nature of assay [9]: qHTS assay to test for compound auto fluorescence at 535 nm (green) in HEK293 cells (AID 720680).
Assay [10] in a line: qHTS assay to test for compound auto fluorescence at 460 nm (blue) in HEK293 cell free culture (AID 720681). An outline of the steps:
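Compounds were added to cell-free DMEM with 10% FBS and fluorescence read directly. The blue channel used 405 nm excitation and 460 nm emission, with triamterene as the reference fluorophore.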

The nature of assay [11]: qHTS assay to test for compound auto fluorescence at 535 nm (green) in HEK293 cell free culture (AID 720682). An outline of the steps:
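Green-label autofluorescence (485 nm excitation, 535 nm emission) measured on compound added to cell-free culture medium (DMEM, 10% FBS). Output is expressed relative to fluorescein.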

A short description of assay [12]: qHTS assay to test for compound auto fluorescence at 590 nm (red) in HEK293 cell free culture (AID 720683). The method in brief:
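Cell-free wells of DMEM with 10% FBS received compound, and intrinsic fluorescence was read at excitation/emission 540/590 nm. Values expressed as equivalence to Rose Bengal sodium.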

The nature of assay [13]: qHTS assay to test for compound auto fluorescence at 590 nm (red) in HepG2 cell free culture (AID 720684). An outline of the steps: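 Auto fluorescence equivalency versus Rose Bengal sodium, red channel Ex/Em 540/590 nm; compounds in cell-free MEM/10% FBS; DMSO vehicle control.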
The nature of assay [14]: qHTS assay to test for compound auto fluorescence at 460 nm (blue) in HepG2 cell free culture (AID 720685). The method in brief: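 Cell-free plates of MEM plus 10% FBS received 23 nL compound or DMSO vehicle; blue-channel (405/460 nm) intensity scored against triamterene as reference fluorophore.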
A short description of assay [15]: qHTS assay to test for compound auto fluorescence at 535 nm (green) in HepG2 cell free culture (AID 720686).
A short description of assay [16]: qHTS assay to test for compound auto fluorescence at 460 nm (blue) in HepG2 cells (AID 720687). The method in brief: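 HepG2 cells in MEM with 10% FBS, attached overnight at 37 C, were exposed to compound or DMSO for 1 hr at 37 C, 5% CO2. Blue fluorescence was read at 405/460 nm, with triamterene as reference fluorophore.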
In assay [17] the target is Glucocorticoid receptor (Homo sapiens) (UniProt P04150). In words: qHTS assay to identify small molecule agonists of the glucocorticoid receptor (GR) signaling pathway (AID 720691; active means well fitted activation curve with a large enough effect in the signal ratio in the repeat runs, not every such curve was filed as active; the % refers to the signal ratio). An outline of the steps: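 Compounds in DMSO, alongside positive controls, were added to GR-bla HeLa reporter cells and incubated 18 h at 37 C; GRE-driven beta-lactamase was detected by fluorescence after 2 h with FRET substrate at room temperature.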
Chain of Glucocorticoid receptor (Homo sapiens) (P04150 whole entry, looked up): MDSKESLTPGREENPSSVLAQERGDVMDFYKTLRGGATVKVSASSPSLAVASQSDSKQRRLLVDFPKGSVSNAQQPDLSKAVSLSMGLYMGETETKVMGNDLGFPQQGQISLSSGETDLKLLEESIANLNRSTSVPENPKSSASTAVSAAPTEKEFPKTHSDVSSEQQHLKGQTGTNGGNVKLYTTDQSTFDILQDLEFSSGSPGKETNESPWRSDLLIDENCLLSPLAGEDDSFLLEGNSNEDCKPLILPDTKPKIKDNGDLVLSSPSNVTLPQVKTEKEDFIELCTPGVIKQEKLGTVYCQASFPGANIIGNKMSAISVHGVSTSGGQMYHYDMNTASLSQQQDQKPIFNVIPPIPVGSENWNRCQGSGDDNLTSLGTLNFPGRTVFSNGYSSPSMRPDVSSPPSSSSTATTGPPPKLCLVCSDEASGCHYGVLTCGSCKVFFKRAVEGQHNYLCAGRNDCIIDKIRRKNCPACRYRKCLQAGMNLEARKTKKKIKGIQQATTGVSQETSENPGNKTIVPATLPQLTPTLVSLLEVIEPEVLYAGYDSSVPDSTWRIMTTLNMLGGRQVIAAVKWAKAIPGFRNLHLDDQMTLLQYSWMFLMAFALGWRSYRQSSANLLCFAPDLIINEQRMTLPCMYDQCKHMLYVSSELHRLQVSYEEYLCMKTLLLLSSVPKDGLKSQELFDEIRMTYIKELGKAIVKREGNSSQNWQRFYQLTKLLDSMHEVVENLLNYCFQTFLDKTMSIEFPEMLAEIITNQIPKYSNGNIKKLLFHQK

Assay [18] shares this target. In words: qHTS assay to identify small molecule antagonists of the glucocorticoid receptor (GR) signaling pathway (AID 720692; active means well fitted inhibition curve with a large enough effect in the signal ratio in the repeat runs, not every such curve was filed as active; the % refers to the signal ratio; further: potency means the concentration at half of the fitted maximal effect). The method in brief:
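In a 1536-well cell format, compounds were added 4 h after seeding GR-bla HeLa cells, together with dexamethasone at 5 nM final; reporter activity was measured by FRET-substrate fluorescence following 18 h at 37 C.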

Assay [19] can be described thus: qHTS assay for small molecule agonists of the p53 signaling pathway - cell viability (AID 651633; calls by dose curve;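 further: p53RE-bla HCT reporter cells with a stable beta-lactamase p53 reporter; series mostly up to about 83 µM; nearly all actives have a fitted effect of over 30% in size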). An outline of the steps:
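p53RE-bla cells were treated with compound for 16 hours at 37 C. Cytotoxicity was then measured as CellTiter-Glo luminescence after 30 min at room temperature.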

Regarding `CC(C)(C)N(CCO)CCO`, the Potency entry in assay [1], in [2], in [3], in assay [4], in assay [7] and in assay [10] was “inactive” each time. Moreover, the Potency entry in [14], in assay [16], in assay [17] and in assay [18] was “inactive” in each case. Besides, the compound was called inactive in [5], in assay [6], in assay [8], in assay [9], in assay [11] and in assay [12]. In addition, the call in assay [13] and in assay [15] was inactive.

`CNc1ncnc2nc[nH]c12`: the Potency result in [2], in assay [3], in assay [7], in assay [10], in [14] and in assay [16] was “inactive” in each case. Further, the Potency in assay [4] was 2.48 µM (active). For the same compound, the result in assay [5], in assay [6], in [8], in [9], in [11] and in assay [12] was inactive. For the same compound, the call in assay [13] and in [15] was inactive.

`O=C(O)C(O)[C@H](O)[C@@H](O)[C@H](O)[C@H](O)CO` (stereo not given in full): the Potency entry in [1], in assay [2], in assay [7], in assay [10], in assay [14] and in assay [16] was “inactive” in each case. Further, the Potency result in [17] and in assay [18] was “inactive” throughout. The outcome in [5], in assay [6], in assay [8], in [9], in [11] and in assay [12] was inactive. Besides, the call in assay [13] and in assay [15] was inactive.

As for `CSc1ccc(C=O)cc1`, the Potency result in assay [1], in assay [2], in [3], in [4], in assay [7] and in assay [10] was “inactive” each time. In addition, the Potency result in [14], in assay [16], in assay [17] and in [18] was “inactive” each time. The outcome in [5], in assay [6], in assay [8], in [9], in assay [11] and in [12] was inactive. Moreover, the compound was called inactive in assay [13] and in [15].

As to `CCCOCC(C)OCC(C)O` (stereo not given), the Potency result in assay [19], in assay [2], in assay [3], in assay [7], in assay [10] and in assay [14] was “inactive” each time. The Potency entry in assay [16] and in assay [17] was “inactive” each time. In addition, the result in assay [5], in [6], in [8], in [9], in assay [11] and in assay [12] was inactive. For the same compound, the result in assay [13] and in assay [15] was inactive.

In the case of `Cc1onc(-c2ccccc2)c1-c1ccc(S(N)(=O)=O)cc1`, the Potency entry in assay [1], in [2], in assay [3], in assay [7], in [10] and in assay [14] was “inactive” each time. The Potency entry in assay [16], in assay [17] and in [18] was “inactive” in each case. In addition, the call in [5], in [6], in assay [8], in assay [9], in [11] and in [12] was inactive. Moreover, the result in assay [13] and in [15] was inactive.

Consider `CCC(=O)c1cccc(Cl)c1`, for which the Potency result in assay [1], in assay [2], in assay [3], in assay [7], in assay [10] and in assay [14] was “inactive” throughout. Besides, the Potency entry in [16], in [17] and in [18] was “inactive” in each case. The outcome in [5], in assay [6], in [8], in [9], in assay [11] and in [12] was inactive. Further, the outcome in [13] and in [15] was inactive.

Consider `NC(=O)Nc1nc2ccccc2[nH]1`, for which the Potency result in assay [1], in assay [2], in assay [3], in assay [7], in [10] and in assay [14] was “inactive” throughout. In addition, in assay [16], the Potency entry is “inactive”. Further, the result in assay [5], in assay [6], in assay [8], in [9], in assay [11] and in [12] was inactive. The result in assay [13] and in assay [15] was inactive.

As to `O=C(O)Cc1cc(I)c(Oc2cc(I)c(O)c(I)c2)c(I)c1`, the Potency result in [1], in [3], in assay [7], in assay [10], in [14] and in [16] was “inactive” throughout. Moreover, the Potency result in assay [17] is “inactive”. For the same compound, the compound was called inactive in [5], in assay [6], in [8], in assay [9], in assay [11] and in assay [12]. Moreover, the compound was called inactive in assay [13] and in assay [15]. For the same compound, in [18], the Potency is 10.7 µM (active).

On to `CCCc1ccccc1O`, for which the Potency result in assay [1], in [2], in assay [7], in assay [10], in assay [14] and in assay [16] was “inactive” each time. Besides, the Potency entry in assay [17] and in assay [18] was “inactive” each time. Besides, in assay [4], the Potency was 27.3 µM (active). For the same compound, the result in [5], in assay [6], in assay [8], in assay [9], in [11] and in assay [12] was inactive. Also, the compound was classed as inactive in assay [13] and in assay [15].
